Screening results: PubChem BioAssay, several laboratories
PERK inhibitor: blocks human PERK kinase; CHO PERK-DD fusion, SEAP luminescence translation reporter; inhibition, % at 5.6 µM; actives 0.17% (n = 220,000); Q9NZJ5;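 active = inhibition above the mean inhibition of all tested compounds plus 3 SD, set separately per screening campaign, cut at about 2.9% in these data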;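 also: PERK kinase domain activated by AP20187 dimerizer at 100 nM; 0% = DMSO with dimerizer and 100% = rapamycin at 8.4 µM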
PABP polyA inh: blocks human PABP binding to poly(A) RNA; inhibition, % at 35 µM; AID 2014; fluorescence polarization; actives 1% (n = 290,000);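 also: calls also rest on retests at 20 µM and on dose response follow-up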
eIF4E 4G PPI: blocks eIF4E binding to eIF4G; AID 782; TR-FRET eIF4E-eIF4GI(517-606) binding, 2 h; inhibition, % at 21.7 µM; actives 0.37% (n = 220,000);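 active = inhibition above about 30%, limit read from the data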;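 also: 0% = full FRET control wells and 100% = background wells lacking eIF4GI fragment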
PABP1 MLLE inh: blocks PAM2 peptide binding to the PABP1 MLLE domain; actives 0.36% (n = 360,000); P11940; inhibition, % at 20 µM; GST-MLLE / FITC-PAM2 fluorescence polarization; in the data active = inhibition above about 35%, passing the limit was not always enough;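 also: plate controls were DMSO wells with GST-MLLE for no effect and wells lacking GST-MLLE protein for full effect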
PfM18AAP inh: blocks P. falciparum M18 aspartyl aminopeptidase; AID 1822; recombinant PfM18AAP, H-Glu-NHMec fluorogenic cleavage; actives 1.2% (n = 290,000); inhibition, % at 7.35 µM;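 active = inhibition above the campaign mean inhibition over all tested compounds plus 3 SD, cut at about 28% in these data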;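 also: 0% = plate median of test compound wells and 100% = 2 mM ZnCl2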
eIF4H FP inh: inhibitors of RNA binding by human eIF4H; Q15056; eIF4H fluorescence polarization binding assay; actives 0.94% (n = 290,000); inhibition, % at 35 µM;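 also: calls also rest on retests at 20 µM and on dose response follow-up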
* = called active by the depositor; ? = inconclusive; . = no result shown; + = active, no number; [ ] = remark or other dose. Rows were chosen to be rich in hits. Some 2.4% of all compounds tested hit in one or more screens of this group. Unless noted, no rule for the calls is given here.

SMILES	PERK inhibitor	PABP polyA inh	eIF4E 4G PPI	PABP1 MLLE inh	PfM18AAP inh	eIF4H FP inh
CCOc1cc(/C=C2/C(=O)ON=C2C)ccc1OCc1ccc(F)cc1	0	0	1	-51	8	-4
CC(=O)Nc1nc(C)c(CCCOc2ccc([N+](=O)[O-])cc2)c(=O)[nH]1	0	-5	1	-9	-1	-2
C[N+]1(CC(=O)OCCCC2CCCCC2)CCCC1	0	55*	-4	-119	-10	-9
Cc1cc2cc(CNC(=O)c3cccs3)ccc2n1C	0	18	4	45*	-6	8
O=C(CSc1nc2[nH]ncc2c(=O)[nH]1)Nc1nccs1	3	52*	-5	.	21	+
Cc1cc(C)c2nc(-c3ccccn3)cc(C(=O)n3cccn3)c2c1	0	61*	5	-4	4	25
c1ccc(CSc2nnc(-c3ccco3)n2Cc2ccco2)cc1	-1	2	-5	-20	-41	-3
O=S1(=O)CC/C(=N/Nc2ccccn2)c2cc(F)ccc21	1	2	2	10	4	-3
CCCCc1cc(=O)oc2c(CN3CCCC3)c(O)ccc12	-1	15	.	4	3	22
O=S1(=O)CC/C(=N/Nc2ccc(C(F)(F)F)cn2)c2cc(F)ccc21	0	31	87*	14	-4	5
Oc1ccc(C=Nc2cccc3ncccc23)c(O)c1	-1	33*	5	23	18	58
O=C1/C(=C/C=C/c2ccco2)SC(=S)N1c1ccc(O)cc1	1	77*	37*	-46	15	80*
COc1cc(/C=N/NC(=O)c2nc(-c3ccccc3)n(-c3ccccc3)n2)ccc1O	0	6	0	-2	2	-2
C(=C\c1ccccc1)/CN1CCN(C(c2nnnn2Cc2ccccc2)C2CC2)CC1 (centres undefined)	.	.	.	6	.	.
CSC[C@@H]1NC(=S)N(c2ccc(C)cc2)C1=O	1	-8	-3	21	0	0
N#C/C(=C/c1ccccc1[N+](=O)[O-])C(=O)NCc1ccco1	1	9.5*	1	20	-1	63*
CCCCCCn1ccc(=N)cc1	1	7	14	7	1	-6
COc1ccc2c(c1)c(=O)oc1cc(OCC(=O)NC3CCCCC3)ccc12	1	18	7	-13	-10	91*
C(=C\c1ccccc1)/CN1CCN(C(c2cccs2)c2nnnn2-c2ccc3c(c2)OCCO3)CC1 (centres undefined)	.	.	.	12	.	.
CC(C)(C)C1CC=C2C(C#N)=C(N)C(C#N)(C#N)C(c3cccs3)C2C1 (centres undefined)	-1	121*	.	.	18	93*
O=[N+]([O-])c1ccc(/C=[N+](\[O-])[C@@H]2CCCC[C@@H]2/[N+]([O-])=C/c2ccc([N+](=O)[O-])o2)o1	.	48*	.	5	18	81*
COc1cc(NC(=O)Cc2cccc3ccccc23)c(C(=O)O)cc1OC	.	6	.	-12	0	-7
Cc1ccc(NC2=C(N3CCOCC3)C(=O)c3ccccc3C2=O)cc1	3.2*	0	-4	38	11	0
S=C(NCCc1ccc(Cl)cc1)NC1CC1	0	-1	-3	-28	2	24
O=C(NCc1cccs1)Nc1cccc(Cl)c1	1	.	.	10	6	.
SMILES	PERK inhibitor	PABP polyA inh	eIF4E 4G PPI	PABP1 MLLE inh	PfM18AAP inh	eIF4H FP inh
CCc1nc2c(OCc3cccc(Cl)c3)cccn2c1N(C)C(=O)C1CC1	.	.	.	-5	.	.
Cc1cc(C)nc(N/N=C/c2c[nH]c3ccccc23)n1	2	2	-4	-4	1	-8
CCN1C(=O)[C@@H]2[C@@H](c3ccc(SC4CCCCC4)cc3)N3CCC[C@@]3(C(=O)OC)[C@@H]2C1=O	.	.	.	40*	.	.
Cc1cc(C)cc(N=C2NC(=O)/C(=C/c3cccs3)S2)c1	0	-8	2	-118	1	0
CCOC(=O)c1c(-c2ccc(C)o2)csc1NC(=S)NC(=O)c1ccc(F)cc1	0	4	17	46*	-52	6
c1cn2c(-c3ccc(N4CCOCC4)cc3)cncc2n1	.	.	.	-18	.	.
CC1CC(C)CN(S(=O)(=O)c2ccc(C(C)(C)C)cc2)C1 (centres undefined)	2	80*	-5	1	16	5
CC(=O)C1=C(C)NC(=O)CC1c1ccc(F)cc1 (centres undefined)	0	-6	2	2	0	-6
COCCCn1c(SCC(=O)Nc2ccc(NC(C)=O)cc2)nc2sc3c(c2c1=O)CCC3	.	-4	.	-4	3	3
Clc1ccccc1-c1nc2ccccc2[nH]1	1	6	3	7	5	5
O=C(COC(=O)c1cccc(S(=O)(=O)N2CCc3ccccc3C2)c1)NCc1ccco1	0	6.7*	-24	-20	6	87*
O=C(OCn1nnc2ccccc2c1=O)c1cc2ccccc2o1	.	6	98*	-1	.	-7
CCN(CC)c1ccc(C=N/C(C#N)=C(\N)C#N)cc1	1	69*	-1	-91	6	?
O=C(N/N=C/C=C/c1ccco1)/C(=C/c1ccccc1)NC(=O)c1ccccc1	0	+	-5	4	12	51*
Cc1ccc(C(=O)O)cc1N=Cc1cc(Br)cc(Br)c1O	0	20	5	13	9	5
COc1ccc(NC(=O)c2ccc(-c3c(C)noc3C)c3ccoc23)cc1	.	.	.	-7	.	.
O=C(CSc1n[nH]c(-c2ccco2)n1)Nc1ccc(F)cc1	.	-8	.	-5	-6	-16
COc1cc2c(cc1OC)C(c1ccccc1O)N(C1CC(=O)N(c3ccccc3)C1=O)CC2 (centres undefined)	0	4	-3	40*	-14	1
CCOc1cc(-n2cnnn2)c(OCC)cc1NC(=O)c1cc2ccc(N(CC)CC)cc2oc1=O	1	.	.	.	5	.
CC(C)Oc1ccc(CN=C(N)N=C(N)N)cc1Cl	1	119*	3	-21	0	+
CCCCC(=O)NCc1ccc2c(c1)cc(C)n2C	0	77	1	14	4	72
CC(/C=N/NC(=O)CSc1nnc(SCc2ccccc2)s1)=C\c1ccco1	1	2.7*	3	-100	5	69*
C=CCc1c(C)nc(-c2ccccc2)nc1Nc1ccc(O)cc1	0	11	-4	9	-4	-3
Nn1c(SCc2ccccc2F)nnc1-c1ccccn1	-1	61*	-3	-8	1	4.1*
COc1ccc([N+](=O)[O-])cc1/C=N/NC(=O)CNC(=O)c1cccc(F)c1	1	-5	3	-5	5	-2
COc1cc2c(ccc3cc(OC)c(OC)c(O)c32)cc1O	.	86*	24	9	.	74*
